# Experimental data: PubChem BioAssay (NCI)
# Compounds without any hit were thinned out: in the full panel of roughly 83,000, 20% have a hit.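 Treatment: one concentration, 48 hours, 96-well format. Scoring: percent growth, with anything below 10 considered active.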 A number with no mark means an inactive call. The source made the active and inactive calls.
# Test system: M14 melanoma
# Assay: NCI-60 one-dose screen, 48 h (100 = growth as untreated, 0 = no growth, -100 = all killed)
# Details: 10 µM unless noted
# Description: Growth inhibition of the M14 human tumor cell line is measured as a screen for anti-cancer activity. Cells are grown in 96 well plates and exposed to the test compound for 48 hours. Compounds are tested at a single concentration, which is 10^-5 M for most compounds. The reported endpoint is percent growth (GI% or GIPRCNT), where numbers from 0 - 100% represent growth inhibition, and numbers from -100% - 0 represent cell death. For example, a value of 40 represents 60% growth inhibition. A value of 0 means no net growth occurred over the course of the experiment. A value of -40 indicates 40% of cells at the beginning of the experiment died by the end of the experiment. A value of -100 means all cells are dead at the end of the experiment.
# NCI-60 Human Tumor Cell Lines Screen was performed using the standard one-dose NCI protocol, which is described in more detail at https://dtp.cancer.gov/discovery_development/nci-60/default.htm.
# Compounds with GIPRCNT values below 10 were considered active. Activity score was based on GIPRCNT using the following formula: […]
# Score is 0 for GIPRCNT values of 100 or above, 50 for GIPRCNT values of 0, and 100 for GIPRCNT values of -100.
row,SMILES,growth
1,O=C(/C=C/c1ccc2ccccc2c1)Nc1ncc(Cc2ccccc2)s1,59.8%
2,CC(=O)c1c(C)[nH]c(-c2nc3ccc(N4CCN(C)CC4)cc3[nH]2)c1-c1ccc(OCC2CCOCC2)cc1,34.5%
3,Cc1ccc(Sc2sc(-c3ccccc3)nc2[P+](c2ccccc2)(c2ccccc2)c2ccccc2)cc1,-7.46% (active)
4,Fc1ccc(Nc2nnc(-c3ccc(Cl)cc3)o2)cc1,95.4%
5,CCC1C(=O)COC1=O (stereo not given),93.2%
6,COc1ccc(-c2cc(/C=C/C(=O)c3ccc(N)cc3)[nH]n2)cc1,23%
7,Cn1cc(-c2nc(-c3c[nH]c4ncccc34)cs2)c2cc(Cl)ccc21,42.2%
8,N#CC1=C(N)Oc2c(c(N)nn2-c2ccccc2)C1c1ccc(Cl)cc1Cl (stereo not given),96.7%
9,Oc1ccc(CCC2CCCC(CCc3ccc(OCCF)cc3)N2)cc1 (stereo not given),90.4%
10,CNC(=O)c1cc(Oc2ccc3nc(NC(=O)Nc4ccc(Cl)cc4)sc3c2)ccn1,63%
11,Cc1ccc(-c2nn(Cc3cn(-c4cc(C)nc5ccccc45)nn3)c3ncnc(N)c23)cc1,52.7%
12,Nc1c(C(=O)Nc2cccc3ccccc23)sc2nc3c(cc12)CCCC3,7.77% (active)
13,COc1ccc(O)c(-c2cc(-c3ccc(Cl)cc3)c(C#N)c(=O)[nH]2)c1,49.9%
14,C=C(C)[C@@H]1CC[C@]2(C)[C@H](CC[C@@H]3[C@H]4[C@H]5OC[C@@]4(CCC5(C)C)CC[C@]32C)[C@@]1(C)CCCN,25.8%
15,COc1cc2[nH]c(C(=O)c3cc(OC)c(OC)c(OC)c3)c(N)c2cc1C#CC1CC1,22%
16,CC(=O)O[C@H]1CC[C@@]2(C)[C@@H](CC[C@@H]3[C@@H]2CC(=O)[C@@]2(C)[C@H]3C[C@@H](C3CCCC3=O)[C@@H]2C(C)=O)C1 (stereo not given in full),97.8%
17,Nc1nc(N)c2nc3c(nc2n1)CCCCCCCCCC3,33.1%
18,COC(=O)c1cc(=O)nc(N/N=C/c2ccc(C)cc2)s1,99.1%
19,CC(C)(C)c1cc(-n2c(-c3ccc(Cl)cc3)nc3cc(C(=O)Nc4ccc(Cl)cc4)ccc32)n[nH]1,62.7%
20,C#CCC(C)(O)/C=C/C1=C(C)CCCC1(C)C (stereo not given),89.4%

row,SMILES,growth
1,COc1ccc(C2(Cl)c3ccccc3N(c3ccccc3)c3ccccc32)cc1,-55.1% (active)
2,COc1cc2c3c(c4c5ccccc5[nH]c4c2c(OC)c1OC)C(=O)N(O)C3=O,37.5%
3,O=P(O)(c1ccccc1)c1ccccc1I,90.1%
4,O=C1/C(=C\c2ccc(Br)o2)SC(=S)N1CCc1ccc(O)cc1,73.7%
5,CCC(c1ccc(OC)cc1)C(CC)c1ccc(O)c(CN2CCCCC2)c1 (stereo not given),44.3%
6,COc1cnc2c(c1)C(=O)c1c-2n(CCCNC(C)C)c(=O)c2cc([N+](=O)[O-])ccc12,-76.8% (active)
7,N#C/C(=C\c1ccc(-c2ccc(Cl)cc2)o1)c1nc(-c2ccco2)cs1,98.9%
8,CC1(C)NCCC[C@]2(C)[C@H]3CC[C@@H]4[C@H]5[C@H](C(=O)/C=C/c6ccccn6)CC[C@]5(CO)CC[C@@]4(C)[C@]3(C)CC[C@@H]12,61.1%
9,CN1CCN(CCOc2ccc(-c3cnc4c(-c5cccc(F)c5)cnn4c3)cc2)CC1,2.02% (active)
10,Clc1cc(Cl)cc(Nc2ccc3c(OCCCN4CCOCC4)cccc3n2)c1,0.379% (active)
11,COc1ccc2c(c1)c(-c1nc(-c3c[nH]c4ncccc34)cs1)cn2CCCN1CCCCC1,-84.1% (active)
12,CC(=O)c1c(C)[nH]c(-c2nc3ccc(N4CCN(C)CC4)cc3[nH]2)c1-c1ccc2c(c1)OCCO2,40.1%
13,COc1ccc2[nH]c(-c3ccc(Cl)cc3)cc(=O)c2c1,95.1%
14,COc1ccc(OC)c(-c2c(C#N)c(-c3ccco3)nc3c2c(-c2ccccc2)nn3-c2ccccc2)c1,108%
15,COC(=O)[C@@H]1[C@H]2C[C@H]3c4[nH]c5cc(OC)ccc5c4CCN3C[C@@H]2C[C@H](OC(=O)/C=C/c2ccnc(OC)c2)[C@H]1OC,93.2%
16,COc1cc(NC(C)CN(CC(C)C)C(C)C)c2ncccc2c1 (stereo not given),102%
17,O=C1C=C(C(O)c2ccc(O)cc2)C(=O)c2ccccc21 (stereo not given),79.5%
18,Fc1ccc2[nH]cc(-c3nc(-c4c[nH]c5ncccc45)cs3)c2c1,46.1%
19,C#Cc1cc2c(N)c(C(=O)c3cc(OC)c(OC)c(OC)c3)[nH]c2cc1OC,19.9%
20,COc1cnc2c(c1)C(=O)c1c-2n(CCCNC2=NCCS2)c(=O)c2cc([N+](=O)[O-])ccc12,-73.5% (active)
